For assay [1], the target named is Paired box protein Pax-6 (Homo sapiens) (UniProt P26367). The assay is described as follows: ATG_Pax6_CIS: Attagene CIS-FACTORIAL HepG2 Assay for human Paired Box 6 (PAX6) (AID 2282956). The conditions noted are these: HepG2 CIS-FACTORIAL PAX6 reporter transcription, RNA readout; actives raise or lower the signal. In outline:
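DMSO-referenced bidirectional fits of reporter mRNA fluorescence; HepG2 with transient cis-promoter MRTUs, 24 h post-dose, RT-PCR plus capillary electrophoresis detection.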

The nature of assay [2]: ATG_PXRE_CIS: Attagene CIS-FACTORIAL HepG2 Assay for human Pregnane X Receptor Element (PXRE) (AID 2282957). The conditions noted are these: HepG2 Attagene CIS-FACTORIAL PXRE reporter, mRNA; actives raise or lower the signal. In outline: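 Fluorescent capillary electrophoresis of amplified reporter cDNA gave the signal, collected 24 h after dosing HepG2 cells that held transfected cis-element reporter constructs.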

A short description of assay [3]: ATG_PPRE_CIS: Attagene CIS-FACTORIAL HepG2 Assay for human Peroxisome Proliferator-activated Response Element (PPRE) (AID 2282958). The conditions noted are these: HepG2 PPRE cis-element reporter, Attagene transcription factor profiling; actives raise or lower the signal. The gist of the method:
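After human HepG2 hepatoma cells were transiently transfected with cis-promoter reporter constructs, they were exposed to test chemicals for 24 hours. Reporter RNA was then reverse-transcribed, PCR-amplified, FAM-labeled, HpaI-digested and quantified by capillary electrophoresis.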

Assay [4] can be described thus: ATG_RORE_CIS: Attagene CIS-FACTORIAL HepG2 Assay for human RAR-related Orphan Receptor Element (RORE) (AID 2282959). The conditions noted are these: HepG2 Attagene cis-factorial RORE reporter, mRNA; actives raise or lower the signal. In outline: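 Measured here: transcript induction of a cis-regulated reporter in HepG2 cells transiently transfected via FuGene 6. After 24 h, RNA was processed by RT-PCR and fluorescent capillary electrophoresis; DMSO defined baseline activity.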

Assay [5] is described as follows: ATG_Sox_CIS: Attagene CIS-FACTORIAL HepG2 Assay for human SRY-box transcription factor (SOX) (AID 2282960). The conditions noted are these: HepG2 Attagene cis-factorial SOX reporter, mRNA; actives raise or lower the signal. The gist of the method:
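Using transiently transfected HepG2 cells, reporter transcription driven by cis elements was assessed 24 h after dosing. Signal was fluorescence of capillary-separated RT-PCR products, with DMSO defining baseline activity.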

Assay [6] deals with Transcription factor Sp1 (Homo sapiens) (UniProt P08047). The assay is described as follows: ATG_Sp1_CIS: Attagene CIS-FACTORIAL HepG2 Assay for human Specificity Protein 1 (Sp1) (AID 2282961). The conditions noted are these: HepG2 Sp1 cis-reporter transcription, actives raise or lower the signal. In outline:
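After transient transfection of HepG2 cells with cis-promoter reporter units and 24 h chemical treatment, reporter transcripts were quantified by RT-PCR and capillary electrophoresis fluorescence. Gain- and loss-of-signal fitted against DMSO.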

For assay [7], the target named is Signal transducer and activator of transcription 3 (Homo sapiens) (UniProt P40763). Description: ATG_STAT3_CIS: Attagene CIS-FACTORIAL HepG2 Assay for human Signal Transducer and Activator of Transcription 3 (STAT3) (AID 2282963). The conditions noted are these: HepG2, Attagene cis-factorial STAT3 reporter transcription; actives raise or lower the signal. The gist of the method: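 Uses human liver HepG2 transiently carrying cis-regulated reporter transcription units. Following 24 h dosing, reporter mRNA induction was detected by RT-PCR and capillary electrophoresis, analysed bidirectionally versus DMSO.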
Signal transducer and activator of transcription 3 (Homo sapiens), sequence (P40763 whole entry, looked up): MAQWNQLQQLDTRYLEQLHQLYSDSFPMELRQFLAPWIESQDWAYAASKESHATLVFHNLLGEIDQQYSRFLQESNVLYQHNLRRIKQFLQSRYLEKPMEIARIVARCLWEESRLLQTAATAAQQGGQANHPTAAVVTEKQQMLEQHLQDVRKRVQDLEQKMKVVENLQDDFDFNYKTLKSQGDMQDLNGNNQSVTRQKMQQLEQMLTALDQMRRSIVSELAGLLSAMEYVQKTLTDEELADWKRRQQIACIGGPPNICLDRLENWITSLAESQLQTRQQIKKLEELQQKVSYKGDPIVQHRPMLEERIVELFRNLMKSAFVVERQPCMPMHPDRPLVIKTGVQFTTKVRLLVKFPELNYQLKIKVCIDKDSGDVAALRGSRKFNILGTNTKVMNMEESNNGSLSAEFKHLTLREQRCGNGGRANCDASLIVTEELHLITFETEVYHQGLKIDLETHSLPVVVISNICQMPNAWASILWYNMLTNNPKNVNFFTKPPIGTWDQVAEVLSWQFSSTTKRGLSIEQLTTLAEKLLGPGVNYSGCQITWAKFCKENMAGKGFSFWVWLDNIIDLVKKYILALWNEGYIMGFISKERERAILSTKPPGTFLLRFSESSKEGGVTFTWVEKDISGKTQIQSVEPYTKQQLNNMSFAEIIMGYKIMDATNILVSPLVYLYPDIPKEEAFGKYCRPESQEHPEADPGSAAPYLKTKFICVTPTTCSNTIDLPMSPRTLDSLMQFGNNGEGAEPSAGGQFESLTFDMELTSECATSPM

The nature of assay [8]: ATG_TCF_b_cat_CIS: Attagene CIS-FACTORIAL HepG2 Assay for human T-Cell-Factor with beta-catenin (TCF/b-cat) (AID 2282965). The conditions noted are these: HepG2 TCF/beta-catenin cis-reporter transcription, actives raise or lower the signal. The gist of the method: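 In this cis-format system, transfected HepG2 cells report endogenous transcription factor activity. Readout after 24 h exposure is reporter transcript abundance from RT-PCR and capillary electrophoresis, analysed for gain or loss of signal versus DMSO.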

Assay [9] in a line: ATG_TGFb_CIS: Attagene CIS-FACTORIAL HepG2 Assay for human Transforming Growth Factor (TGF) (AID 2282967). The conditions noted are these: HepG2 Attagene CIS TGFb reporter, mRNA transcription; actives raise or lower the signal. The gist of the method: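 Endogenous TGFB1-linked transcription factor activity read as reporter mRNA via RT-PCR and capillary electrophoresis, 24 h after dosing transiently transfected HepG2 cells. Gain or loss of signal fitted relative to DMSO.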

Assay [10] concerns the target Steroid hormone receptor ERR1 (Homo sapiens) (UniProt P11474). Description: ATG_ERRa_TRANS: Attagene TRANS-FACTORIAL HepG2 Assay for human Estrogen-Related Receptor alpha (ERRa) (AID 2282971; active = hit-call score of the fitted dose curve at least 0.9, where 1 is the maximum). The conditions noted are these: HepG2 Attagene TRANS reporter, ERRa transactivation. The gist of the method:
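HepG2 cells transiently transfected with multiplexed GAL4-UAS reporter units reading chimeric ERRa-Gal4 activity; 24 h compound exposure. Reporter mRNA measured by RT-PCR, 6-FAM labelling, HpaI digest and capillary electrophoresis; gain of signal fitted versus DMSO baseline.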

For assay [11], the target named is X-box-binding protein 1 (Homo sapiens) (UniProt P17861). The assay is described as follows: ATG_Xbp1_CIS: Attagene CIS-FACTORIAL HepG2 Assay for human X-box Binding Protein 1 (XBP1) (AID 2282972). The conditions noted are these: HepG2 XBP1 cis-element reporter, Attagene multiplex; actives raise or lower the signal. The gist of the method: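 Changes in reporter transcript abundance, read by RT-PCR and capillary electrophoresis, reflect endogenous transcription factor activity. Transfected HepG2 cells received compound for 24 hours; DMSO defined baseline for bidirectional analysis.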
X-box-binding protein 1 (Homo sapiens), sequence (P17861 whole entry, looked up): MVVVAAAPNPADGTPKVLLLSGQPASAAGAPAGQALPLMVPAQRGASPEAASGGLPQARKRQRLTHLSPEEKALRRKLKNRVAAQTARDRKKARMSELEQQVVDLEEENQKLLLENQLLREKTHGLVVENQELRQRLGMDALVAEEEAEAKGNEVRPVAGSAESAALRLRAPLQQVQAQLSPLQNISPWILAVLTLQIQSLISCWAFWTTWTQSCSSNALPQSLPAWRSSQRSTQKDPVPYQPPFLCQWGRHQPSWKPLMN

The nature of assay [12]: ATG_SREBP_CIS: Attagene CIS-FACTORIAL HepG2 Assay for human Sterol Regulatory Element Binding (SREBP) (AID 2282962). The conditions noted are these: HepG2 Attagene cis-factorial SREBP reporter, mRNA; actives raise or lower the signal. The gist of the method: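 In this cis-format assay, HepG2 liver cells express reporters controlled by promoter elements responsive to native transcription factors. Exposure lasts 24 h; reporter mRNA fluorescence from capillary electrophoresis gives the signal, fitted bidirectionally against DMSO.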

Assay [13] in a line: ATG_TA_CIS: Attagene CIS-FACTORIAL HepG2 Assay for human TA Basal Promoter (AID 2282964). The conditions noted are these: HepG2 Attagene CIS-factorial TA basal promoter reporter; actives raise or lower the signal. In outline:
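Background-control readout: TA basal promoter reporter mRNA, fitted in both directions relative to DMSO. Measured by RT-PCR and capillary electrophoresis 24 hours after treating HepG2 human liver cells transiently carrying multiplexed cis-regulated reporter constructs.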

Assay [14] can be described thus: ATG_VDRE_CIS: Attagene CIS-FACTORIAL HepG2 Assay for human Vitamin D Receptor Element (VDRE) (AID 2282968). The conditions noted are these: HepG2 VDRE cis-reporter transcription, actives raise or lower the signal. In outline:
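Transfected HepG2 reporter cells, chemical treatment 24 h. RNA isolated, cDNA amplified with reporter-specific primers, products analysed by capillary electrophoresis. Endpoint fitted in both directions versus DMSO.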

Assay [15] deals with Estrogen receptor (Homo sapiens) (UniProt P03372). Description: ATG_ERa_TRANS: Attagene TRANS-FACTORIAL HepG2 Assay for human Estrogen Receptor alpha (ERa) (AID 2282970; active = hit-call score of the fitted dose curve at least 0.9, where 1 is the maximum). The conditions noted are these: HepG2 Attagene TRANS ERa GAL4 reporter, mRNA. In outline:
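One of 30 multiplexed endpoints from a HepG2 TRANS system, this one reports ERa-Gal4-driven reporter mRNA. Transcripts were quantified 24 hours post-dosing by fluorescent RT-PCR and capillary electrophoresis, with activity scored as induction over DMSO.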

Assay [16] is described as follows: ATG_TAL_CIS: Attagene CIS-FACTORIAL HepG2 Assay for human TAL Basal Promoter (AID 2282966).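 Also: background control endpoint measuring basal TAL promoter reporter mRNA not a specific factor.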 The conditions noted are these: HepG2 Attagene cis-factorial TAL promoter reporter; actives raise or lower the signal. In outline: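 Transiently transfected HepG2 (cis-regulated reporter units), 24 h treatment, mRNA read by fluorescent CE after RT-PCR; bidirectional fit, DMSO baseline.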

Assay [17] in a line: ATG_M_19_TRANS: Attagene TRANS-FACTORIAL HepG2 Assay for M19 Transcription Factor (Internal Marker) (AID 2282974; active = hit-call score of the fitted dose curve at least 0.9, where 1 is the maximum). The conditions noted are these: HepG2 Attagene TRANS-FACTORIAL M19 internal marker reporter. In outline: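 Gain-of-signal in reporter mRNA, relative to DMSO, was scored from capillary electrophoresis fluorescence. HepG2 cells carried transiently transfected multiple reporter transcription units and were incubated with test chemicals for 24 h.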

Assay [18] is described as follows: ATG_GAL4_TRANS: Attagene TRANS-FACTORIAL HepG2 Assay for GAL4 (Internal Marker) (AID 2282976; active = hit-call score of the fitted dose curve at least 0.9, where 1 is the maximum). The conditions noted are these: HepG2 Attagene TRANS GAL4 internal marker reporter. The gist of the method:
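HepG2 cells transiently transfected with multiplexed GAL4-UAS reporter constructs were dosed for 24 h. Reporter mRNA was measured by RT-PCR, 6-FAM primer extension, HpaI digestion and capillary electrophoresis, and gain of signal was fitted relative to DMSO.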

Assay [19] concerns the target Estrogen-related receptor gamma (Homo sapiens) (UniProt P62508). The assay is described as follows: ATG_ERRg_TRANS: Attagene TRANS-FACTORIAL HepG2 Assay for human Estrogen-Related Receptor gamma (ERRg) (AID 2282977; active = hit-call score of the fitted dose curve at least 0.9, where 1 is the maximum;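 also: hits increase reporter signal over DMSO so potencies reflect activators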). The conditions noted are these: HepG2 Attagene TRANS reporter, ERRg transactivation. The gist of the method: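 Readout: fluorescent reporter-mRNA fragments resolved by capillary electrophoresis after RT-PCR and HpaI cut. Cells: transiently transfected HepG2 carrying GAL4-UAS reporters driven by exogenous NR-Gal4 chimeras, dosed 24 h. Activity fitted upward relative to DMSO baseline.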

Assay [20] deals with Nuclear receptor subfamily 1 group I member 3 (Homo sapiens) (UniProt Q14994). The assay is described as follows: ATG_CAR_TRANS: Attagene TRANS-FACTORIAL HepG2 Assay for human Constitutive Androstane Receptor (CAR) (AID 2282969; active = hit-call score of the fitted dose curve at least 0.9, where 1 is the maximum;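 also: activators raise reporter mRNA above DMSO so AC50 marks induction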). The conditions noted are these: HepG2 Attagene TRANS-FACTORIAL CAR reporter. In outline:
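Steps: transient transfection of HepG2 with multiple GAL4-UAS reporter units; 24 h compound incubation; RNA isolation, RT-PCR, 6-FAM primer extension, HpaI digest; capillary electrophoresis. Gain-of-signal relative to DMSO negative control.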

Inconclusive results are not listed. Active and inactive are the calls of the source. The calls were made as follows, unless noted: active = hit-call score of the fitted dose curve at least 0.9, where 1 is the maximum; inactive = score below 0.9.

Transcription factor Sp1 (Homo sapiens), sequence (P08047 whole entry, looked up): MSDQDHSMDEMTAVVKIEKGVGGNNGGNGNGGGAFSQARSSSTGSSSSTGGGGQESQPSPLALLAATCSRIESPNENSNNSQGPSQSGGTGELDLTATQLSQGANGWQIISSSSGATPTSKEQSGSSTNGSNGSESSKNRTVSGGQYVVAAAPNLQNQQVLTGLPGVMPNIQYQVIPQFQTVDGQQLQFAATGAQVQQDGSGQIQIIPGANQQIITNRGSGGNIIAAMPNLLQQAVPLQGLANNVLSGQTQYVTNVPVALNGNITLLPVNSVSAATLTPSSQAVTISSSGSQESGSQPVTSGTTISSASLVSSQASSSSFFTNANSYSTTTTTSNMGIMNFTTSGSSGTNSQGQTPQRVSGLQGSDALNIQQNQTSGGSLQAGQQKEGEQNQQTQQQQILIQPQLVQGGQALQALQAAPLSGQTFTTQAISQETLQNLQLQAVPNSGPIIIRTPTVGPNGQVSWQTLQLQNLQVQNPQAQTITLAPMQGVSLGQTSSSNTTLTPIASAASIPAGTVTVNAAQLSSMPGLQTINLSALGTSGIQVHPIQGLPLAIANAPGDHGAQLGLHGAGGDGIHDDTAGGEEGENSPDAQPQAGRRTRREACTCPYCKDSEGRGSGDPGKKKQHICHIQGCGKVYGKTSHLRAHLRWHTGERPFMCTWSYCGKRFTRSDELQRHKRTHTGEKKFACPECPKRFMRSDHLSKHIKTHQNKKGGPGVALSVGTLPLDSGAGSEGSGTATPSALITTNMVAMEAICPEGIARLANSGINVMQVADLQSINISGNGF
Estrogen receptor (Homo sapiens), sequence (P03372 whole entry, looked up, the tested form may be a part): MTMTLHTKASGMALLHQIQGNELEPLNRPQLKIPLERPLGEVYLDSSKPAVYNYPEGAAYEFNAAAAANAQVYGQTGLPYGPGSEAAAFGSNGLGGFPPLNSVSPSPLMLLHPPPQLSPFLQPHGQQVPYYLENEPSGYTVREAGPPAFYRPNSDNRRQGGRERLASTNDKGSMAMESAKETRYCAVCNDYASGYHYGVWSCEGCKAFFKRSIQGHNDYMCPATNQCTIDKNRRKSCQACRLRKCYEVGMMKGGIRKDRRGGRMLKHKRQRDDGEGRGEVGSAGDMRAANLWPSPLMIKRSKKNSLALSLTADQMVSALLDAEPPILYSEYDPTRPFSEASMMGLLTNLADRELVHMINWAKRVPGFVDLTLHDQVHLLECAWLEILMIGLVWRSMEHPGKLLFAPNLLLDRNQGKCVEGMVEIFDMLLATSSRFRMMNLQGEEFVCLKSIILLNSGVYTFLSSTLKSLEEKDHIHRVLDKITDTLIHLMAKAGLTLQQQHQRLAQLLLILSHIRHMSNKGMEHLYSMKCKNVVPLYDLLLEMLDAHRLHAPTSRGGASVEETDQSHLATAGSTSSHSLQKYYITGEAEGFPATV
Paired box protein Pax-6 (Homo sapiens), sequence (P26367 whole entry, looked up): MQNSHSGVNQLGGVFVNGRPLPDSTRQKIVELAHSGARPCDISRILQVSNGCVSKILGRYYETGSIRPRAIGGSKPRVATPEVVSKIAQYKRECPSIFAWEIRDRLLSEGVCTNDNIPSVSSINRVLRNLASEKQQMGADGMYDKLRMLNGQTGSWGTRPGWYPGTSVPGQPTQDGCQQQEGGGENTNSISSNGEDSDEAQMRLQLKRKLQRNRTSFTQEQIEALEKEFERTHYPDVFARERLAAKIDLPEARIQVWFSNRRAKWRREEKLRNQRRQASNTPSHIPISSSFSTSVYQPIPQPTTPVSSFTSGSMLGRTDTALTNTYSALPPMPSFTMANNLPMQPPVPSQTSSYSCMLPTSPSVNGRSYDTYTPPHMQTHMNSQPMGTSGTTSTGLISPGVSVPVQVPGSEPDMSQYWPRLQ
Estrogen-related receptor gamma (Homo sapiens), sequence (P62508 whole entry, looked up, the tested form may be a part): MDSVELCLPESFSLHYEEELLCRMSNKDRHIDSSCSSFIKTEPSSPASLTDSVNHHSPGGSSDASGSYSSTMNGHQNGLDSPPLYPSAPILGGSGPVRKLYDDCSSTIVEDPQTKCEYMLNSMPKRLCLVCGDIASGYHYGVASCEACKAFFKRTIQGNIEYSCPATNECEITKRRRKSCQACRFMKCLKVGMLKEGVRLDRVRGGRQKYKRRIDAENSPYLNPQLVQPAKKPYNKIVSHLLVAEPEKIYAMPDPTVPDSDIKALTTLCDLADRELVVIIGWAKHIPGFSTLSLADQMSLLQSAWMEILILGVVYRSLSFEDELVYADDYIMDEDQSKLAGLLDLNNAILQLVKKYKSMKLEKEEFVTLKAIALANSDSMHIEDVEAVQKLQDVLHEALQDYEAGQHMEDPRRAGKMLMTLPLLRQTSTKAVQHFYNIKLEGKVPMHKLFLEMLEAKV
Steroid hormone receptor ERR1 (Homo sapiens), sequence (P11474 whole entry, looked up, the tested form may be a part): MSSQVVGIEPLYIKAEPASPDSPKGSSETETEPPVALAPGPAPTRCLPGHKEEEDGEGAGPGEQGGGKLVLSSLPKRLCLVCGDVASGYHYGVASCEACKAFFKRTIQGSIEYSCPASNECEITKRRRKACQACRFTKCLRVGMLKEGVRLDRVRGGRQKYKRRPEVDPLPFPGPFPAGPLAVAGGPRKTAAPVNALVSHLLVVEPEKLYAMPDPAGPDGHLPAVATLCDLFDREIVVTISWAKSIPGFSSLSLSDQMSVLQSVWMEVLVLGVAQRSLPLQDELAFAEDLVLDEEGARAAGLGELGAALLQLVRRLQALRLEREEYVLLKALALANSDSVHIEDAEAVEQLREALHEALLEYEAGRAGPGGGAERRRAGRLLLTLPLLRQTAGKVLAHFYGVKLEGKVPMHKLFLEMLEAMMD
Nuclear receptor subfamily 1 group I member 3 (Homo sapiens), sequence (Q14994 whole entry, looked up, the tested form may be a part): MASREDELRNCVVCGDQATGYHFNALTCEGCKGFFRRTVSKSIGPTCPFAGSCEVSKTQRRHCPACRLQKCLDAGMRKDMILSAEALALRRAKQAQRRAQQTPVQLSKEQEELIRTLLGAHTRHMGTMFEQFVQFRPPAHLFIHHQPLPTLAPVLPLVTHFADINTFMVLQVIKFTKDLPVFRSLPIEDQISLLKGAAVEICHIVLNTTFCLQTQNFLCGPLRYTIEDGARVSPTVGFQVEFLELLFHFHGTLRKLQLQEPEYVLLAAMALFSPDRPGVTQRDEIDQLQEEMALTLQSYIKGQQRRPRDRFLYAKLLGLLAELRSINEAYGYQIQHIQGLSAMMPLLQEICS

Consider `COC(=O)c1ccccc1OC`, for which the call in assay [1], in [2], in assay [3], in assay [4], in assay [5] and in assay [6] was inactive. For the same molecule, the call in assay [7], in [8], in assay [9], in assay [10] and in assay [11] was inactive.

For the molecule `CC(=O)OC(C)C`, the molecule was classed as inactive in assay [1], in [3], in [4], in assay [5], in assay [6] and in assay [12]. For the same molecule, the outcome in assay [13], in [8], in assay [9], in [14], in assay [15] and in assay [11] was inactive. The AC50 in [2] was 100 µM (active).

In the case of `COC(=O)c1c(C)cc(O)c(C)c1O`, the molecule was called inactive in assay [1], in assay [2], in [3], in [4], in assay [5] and in assay [6]. The call in assay [12], in assay [13], in assay [8], in assay [16], in assay [9] and in assay [14] was inactive. Moreover, the call in assay [11], in [17] and in assay [18] was inactive. For the same molecule, in assay [15], the AC50 is 38.7 µM (active).

Regarding `NC(=O)NNC(N)=O`, the call in assay [1], in assay [2], in assay [3], in assay [4], in assay [5] and in assay [6] was inactive. In addition, the result in [7], in assay [13], in assay [16], in assay [9], in assay [14] and in assay [11] was inactive. Also, the result in assay [17] and in [19] was inactive.

As to `COc1cc(NC(=O)CC(C)=O)c(OC)cc1Cl`, the result in [1], in assay [3], in [4], in [5], in [6] and in [12] was inactive. Moreover, the result in assay [13], in assay [8], in assay [16], in [9], in [20] and in [15] was inactive. Further, the call in assay [10], in assay [11], in assay [17], in assay [18] and in [19] was inactive. In addition, in [2], the AC50 was 31.5 µM (active).

As for `O=C(c1ccccc1)c1ccc(O)c(O)c1O`, the molecule was classed as inactive in assay [1], in assay [3], in [4], in assay [5], in [7] and in assay [13]. In addition, the call in assay [8], in assay [16], in [9], in assay [14], in assay [10] and in [11] was inactive. Also, the molecule was classed as inactive in assay [18] and in [19]. Further, the values for the AC50 in assay [2] and in [15] were 26.9 µM (active) and 27.3 µM (active), respectively.

For the molecule `Cc1oncc1C(=O)Nc1ccc(C(F)(F)F)cc1`, the outcome in assay [1], in assay [2], in assay [4], in [6], in assay [12] and in assay [7] was inactive. In addition, the molecule was called inactive in [13], in assay [8], in assay [16], in assay [9], in assay [15] and in assay [11]. Moreover, in assay [18], the call was inactive. For the same molecule, in assay [3], the AC50 is 100 µM (active).

Regarding `CCCOCCOCCOCCO`, the molecule was classed as inactive in assay [1], in assay [2], in [3], in assay [4], in assay [6] and in [12]. The result in assay [7], in assay [13], in assay [8], in assay [16], in assay [14] and in assay [10] was inactive. The molecule was classed as inactive in assay [11], in assay [17] and in assay [19].

Turning to `Cc1cc(C)c(C)cc1C`, the result in [1], in [2], in [3], in assay [4], in assay [5] and in assay [12] was inactive. In addition, the molecule was classed as inactive in [13], in [8], in [16], in assay [9], in assay [14] and in assay [15]. Also, the call in assay [11] and in [17] was inactive.

Values taken from PubChem BioAssay (EPA / NIEHS).
